Over roughly 110,000 compounds, “z-score” has its median near -0.1; the highest 2% begin near 2. This is one part of a sample in which the highest values are shown more often than they occur. Activity calls are given as the source filed them.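 The calls were made as follows: active = z-score in the third read window above 3 or below -3; inactive = the rest.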
Target: Metabotropic glutamate receptor 8 (Rattus norvegicus) (UniProt P70579)
Experiment: rat mGluR8 modulators via GIRK flux, primary screen, cell-based, thallium flux, HTS (AID 488969)
Conditions: HEK293 rat mGluR8, GIRK (G protein-gated inwardly rectifying potassium channel) thallium flux, FluoZin2; at 10 µM; stronger effect = higher value; submaximal glutamate (EC20) added with thallium

Metabotropic glutamate receptor 8 (Rattus norvegicus), sequence (P70579 whole entry, looked up): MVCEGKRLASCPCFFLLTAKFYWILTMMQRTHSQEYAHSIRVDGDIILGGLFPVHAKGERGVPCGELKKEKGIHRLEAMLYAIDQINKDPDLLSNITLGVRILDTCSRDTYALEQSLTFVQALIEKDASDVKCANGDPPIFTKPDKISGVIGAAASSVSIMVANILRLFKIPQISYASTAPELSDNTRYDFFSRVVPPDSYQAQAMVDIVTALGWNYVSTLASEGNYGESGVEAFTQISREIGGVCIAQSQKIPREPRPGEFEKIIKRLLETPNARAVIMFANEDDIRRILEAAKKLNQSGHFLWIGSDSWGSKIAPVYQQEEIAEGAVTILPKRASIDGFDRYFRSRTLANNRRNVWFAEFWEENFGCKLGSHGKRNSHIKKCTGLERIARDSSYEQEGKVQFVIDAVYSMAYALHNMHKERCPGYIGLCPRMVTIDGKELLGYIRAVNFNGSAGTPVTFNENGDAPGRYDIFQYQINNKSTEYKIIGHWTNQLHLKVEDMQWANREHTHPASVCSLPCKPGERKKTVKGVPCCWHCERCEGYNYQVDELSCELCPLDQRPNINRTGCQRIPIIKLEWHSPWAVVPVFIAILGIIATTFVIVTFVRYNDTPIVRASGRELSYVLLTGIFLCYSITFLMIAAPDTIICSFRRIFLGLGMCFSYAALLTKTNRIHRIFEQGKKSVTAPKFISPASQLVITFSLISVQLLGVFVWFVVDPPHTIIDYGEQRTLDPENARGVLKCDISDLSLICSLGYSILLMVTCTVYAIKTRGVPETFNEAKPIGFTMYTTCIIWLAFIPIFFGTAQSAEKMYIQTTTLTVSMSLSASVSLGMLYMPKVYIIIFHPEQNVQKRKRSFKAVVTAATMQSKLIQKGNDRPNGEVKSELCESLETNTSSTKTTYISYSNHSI

Row | Compound | z-score
1 | COc1ccccc1N1CCN(Cc2ccc(O)c3ncccc23)CC1 | -0.0396
2 | CCOc1ccc(Nc2ncnc3c2cnn3Cc2ccccc2)cc1 | 2.26
3 | COc1ccccc1NC(=S)Nc1cccc2cnccc12 | -0.138
4 | CN1CCN(C(=O)c2cc(-c3ccccc3)on2)CC1 | 0.0853
5 | CCN(CC)C(=S)SCC(=O)Nc1nc(-c2ccccc2)c(-c2ccccc2)o1 | -0.0668
6 | NS(=O)(=O)c1ccc(S(=O)(=O)N2CCCC2)cc1 | 3.11 (active)
7 | Cc1ccc(C)c(NC(=S)NNC(=O)c2csc(C)c2C)c1 | 2.09
8 | O=C(CSc1nc(-c2ccccc2)cc(=O)[nH]1)N1CCc2ccccc21 | 9.86 (active)
9 | COc1cc(/C=C(\C#N)C(=O)Nc2cccnc2)ccc1OC(C)C | 2.99
10 | CN(Cc1nc(-c2ccncc2)no1)S(=O)(=O)c1ccccc1 | 0.00952
11 | Cc1ccc(C(=O)C(C(=O)/C=C/c2ccccc2)=C2SCCCS2)cc1 | 0.0319
12 | O=C(CN1CCN(Cc2ccccc2)CC1)N=Nc1c(O)[nH]c2ccccc12 | -0.328
13 | C=CCSc1nc2sc3c(c2c(=O)n1CC)CCc1ccccc1-3 | 2.62
14 | CCOc1ccc(N(CC(=O)NN=C2CCN(C)CC2)S(C)(=O)=O)cc1 | -0.0704
15 | CCc1ccc(/C=C(\Cl)c2nc3cc(Cl)ccc3c(=O)[nH]2)cc1 | 0.511
16 | CCN(CC)CCn1c(SCC(=O)NCc2ccco2)nc2c(sc3ccccc32)c1=O | -0.759
17 | COc1ccc(NC(=O)c2cccc(F)c2)cc1Cl | -0.393
18 | COc1ccc(NS(=O)(=O)c2cc(NC(=O)c3ccc(C)o3)ccc2N2CCCCC2)cc1 | -0.024
19 | COc1c2occc2cc2ccc(=O)oc12 | -0.548
20 | Cc1nn(-c2ccccc2)c2c1C1(C(=O)N(C)c3ccccc31)C(C#N)=C(N)O2 (configuration not stated) | -0.0421
21 | O=C(OCCN1C(=O)c2cccc3c(N4CCOCC4)ccc(c23)C1=O)c1ccccc1Cl | -0.723
22 | CCOC(=O)c1cc(C#N)c(Oc2ccc(F)cc2)nc1-c1ccccc1 | -0.0477
23 | CCOCCc1nnc(NC(=O)c2cccs2)s1 | -0.0424
24 | Cc1ccc(C(=O)N(Nc2nc3ccccc3s2)C(=O)c2ccc(C)cc2)cc1 | 0.0589

Row | Compound | z-score
25 | Cc1nnc(N/N=C/c2cc([N+](=O)[O-])c(N3CCC(C)CC3)cc2N2CCC(C)CC2)n1N | 2.68
26 | O=S1(=O)CC(NCc2ccccc2)C(Nc2ccccc2)C1 (configuration not stated) | 2.43
27 | CCOC(=O)Cn1c(=N)n(Cc2ccccc2F)c2ccccc21 | 3.72 (active)
28 | CC1CCCC(NC(=S)NC(=O)c2cncc(Br)c2)C1C (configuration not stated) | 6.76 (active)
29 | Cc1ccc(N(C(C)C(=O)Nc2ccc(S(=O)(=O)N3CCOCC3)cc2)S(C)(=O)=O)cc1 (configuration not stated) | 0.137
30 | CCNC(=S)Nc1nc2c(cc1C(=O)OCC)CCCC2 | 8.73 (active)
31 | CCNCc1cc(Br)c(OCC(=O)Nc2ccccc2)c(OC)c1 | 1.18
32 | Cc1cccc(N/N=C(\C(N)=O)C2=NC(C)(C)Cc3ccccc32)c1 | -0.302
33 | Cc1ccccc1NC(=S)NNc1ncc(C(F)(F)F)cc1Cl | 0.522
34 | CC(=O)Nc1ccc(NC(=O)CSc2ccc(C(F)(F)F)cc2[N+](=O)[O-])cc1 | -0.252
35 | CC1Cc2cc(/C(O)=C3/C(=O)C(=O)N(CCCn4ccnc4)C3c3ccco3)ccc2O1 (configuration not stated) | -0.193
36 | CCOC(=O)C(CCOc1cccc(CC)c1)C(=O)OCC | -0.709
37 | CCOC(=O)C1C(=O)C=C(c2ccc(C)cc2)CC1c1ccco1 (configuration not stated) | -0.0925
38 | CCc1nc(NCc2ccco2)c2oc3ccccc3c2n1 | -0.48
39 | CCN(CC)S(=O)(=O)c1ccc(N2CCOCC2)c(NC(=O)Cc2ccc(Cl)cc2)c1 | 0.141
40 | S=c1[nH]nc(-c2cc(-c3ccco3)[nH]n2)n1-c1ccccc1 | -0.141
41 | CCOc1ccccc1NC(=O)Cc1c(F)cccc1Cl | -0.491
42 | O=c1oc(-c2ccco2)nc2ccccc12 | -0.973
43 | O=C(Nc1nc2ccccc2s1)C1CC(=O)N(c2ccc(Br)cc2)C1 (configuration not stated) | 0.374
44 | CCOC(=O)C1=C(Nc2ccccc2)CC(C)(O)C(C(=O)OCC)C1c1ccc(Cl)cc1 (configuration not stated) | -0.445
45 | O=C(Nc1ccccc1)N1CCN(c2ccc(F)cc2)CC1 | 0.147
46 | CCn1nc(C(=O)N2CCN(Cc3ccc4c(c3)OCO4)CC2)c2ccccc2c1=O | -0.474
47 | CCn1c(SCC(=O)Nc2ccc(C(=O)OC)cc2)nc2cccnc21 | -0.121
48 | CCN(CC)C(=O)C(=O)N/N=C/c1ccc(Br)cc1 | 0.0116

Row | Compound | z-score
49 | CCC1CCCCN1C(=S)NC(=O)c1ccc([N+](=O)[O-])cc1 (configuration not stated) | 9.16 (active)
50 | CC(CCc1ccccc1)NC(=O)C(Cc1ccccc1)NS(=O)(=O)c1cccs1 (configuration not stated) | -0.446
51 | COc1ccc(-c2cc(CNC(=O)CCl)on2)cc1 | -0.113
52 | CCCS(=O)(=O)N1CCCC(C(=O)NCCCN(C)c2ccccc2)C1 (configuration not stated) | 0.0444
53 | CC(C)CC(=O)NS(=O)(=O)c1ccc(N)cc1 | 0.0965
54 | Cc1cc(C)n(-c2cc(N3CCN(S(=O)(=O)c4ccc5ccccc5c4)CC3)ccc2[N+](=O)[O-])n1 | -0.296
55 | CCOCC(=O)Nc1c(C(=O)OCC)oc2ccccc12 | -0.215
56 | COc1cc(/C=N/NC(=O)COc2c(C)cc([N+](=O)[O-])cc2C)ccc1OC(=O)c1ccccc1 | -0.81
57 | CCNC(=S)NNC(=O)c1csc(CC)c1 | -0.163
58 | O=C(CCCOc1ccccc1)Nc1ccc2c(c1)OCCO2 | 0.0498
59 | O=C(CN(C(=O)c1cccc([N+](=O)[O-])c1)C1CCCCC1)Nc1ccc(Cl)c([N+](=O)[O-])c1 | -0.137
60 | CCCc1nc2ccc(NC(=O)c3cccs3)cc2c(=O)n1Cc1ccc(Cl)cc1 | -0.155
61 | Cc1ccc(S(=O)(=O)N2CCCCC2)cc1NC(=O)COC(=O)Cc1ccc(Cl)cc1 | -0.0868
62 | COc1cccc(C(=O)CN2CCN(S(=O)(=O)c3ccc(Br)cc3)CC2)c1 | -0.472
63 | CCOc1nc(C)ccc1-c1noc(-c2ccncc2)n1 | 0.775
64 | COc1ccc(Nc2nc(C)cc(C)c2C#N)cc1 | 0.405
65 | COc1ccc(NC(=S)NC(NC(=O)/C=C/c2ccccc2)C(Cl)(Cl)Cl)cc1 (configuration not stated) | 1.83
66 | CCCCCC[n+]1c(-c2ccc(Cl)cc2Cl)csc1Nc1ccccc1 | -0.156
67 | CC(=O)c1nc(N2C(=O)CC(Cc3cc(C)cc(C)c3)C2=O)sc1C (configuration not stated) | 2.19
68 | Cc1ccc(-n2c(SCC(=O)Nc3cccc(S(=O)(=O)NC4=NCCCCC4)c3)nc3ccccc3c2=O)cc1 | -0.48
69 | CCOC(=O)C1=NN(C(=O)c2ccc(C)cc2)C(O)(c2ccc(Cl)cc2)C1 (configuration not stated) | 10.4 (active)
70 | CCC(=O)N1CCN(c2ccccc2NC(=O)COc2cccc(C)c2)CC1 | 13 (active)
71 | CCOC(=O)C1=C(CSc2nc(-c3ccccc3)ccc2C#N)OC(N)=C(C#N)C1c1ccc(OC)cc1 (configuration not stated) | 0.0604
72 | C/C=C/Cn1c(Br)nc2c1c(=O)n(C)c(=O)n2C | 1.47
